Laboratory results: PubChem BioAssay (Tox21)
“And” between values parts separate entries of the source, which are not always exact repeats. Equal entries are not always repeated. The source holds several records for some structures; these can differ, active in one and inactive in another. The source made the active and inactive calls. Entries that show only a call come without a potency. Unless noted, calls come from the whole dose curve; as a rule, active = well fitted curve in the direction sought with a large enough effect in the repeat runs; inconclusive = weak or mixed curves; inactive = no such curve, though single readings can be large; an effect the other way counts as inactive or inconclusive.

Legend:
[1] = qHTS assay to identify small molecule antagonists of the thyroid receptor (TR) signaling pathway (AID 743065); note: nearly all actives have a fitted effect of over 55% in size; note: potency is the fitted concentration of half-maximal effect
Procedure, shortened: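 GH3.TRE-Luc rat pituitary cells carrying two TR response elements driving luciferase were plated for 4 h, given compound plus 1 nM T3 (final), and incubated 23.5 h at 37 C. ONE-Glo luminescence measured reporter inhibition; CellTiter-Fluor fluorescence tracked cytotoxicity.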

[2] = system: thyroid hormone receptor (rat, GH3 cells); test: qHTS assay to identify small molecule agonists of the thyroid receptor (TR) signaling pathway (AID 743066; calls by dose curve)
[3] = qHTS assay to identify small molecule antagonists of the estrogen receptor alpha (ER-alpha) signaling pathway - cell viability counter screen (AID 743074; calls by dose curve;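 note: HEK293 cells carrying ER-alpha-UAS-bla reporter stimulated with 17beta-estradiol; nearly all actives have a fitted effect of over 45% in size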; note: potency is the fitted concentration of half-maximal effect)
[4] = qHTS assay to identify small molecule antagonists of the estrogen receptor alpha (ER-alpha) signaling pathway using the BG1 cell line - cell viability counter screen (AID 743081);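 note: compound given together with 17beta-estradiol as the ER stimulus; nearly all actives have a fitted effect of over 45% in size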; note: potency is the fitted concentration of half-maximal effect
Aromatase (Homo sapiens) = Aromatase (Homo sapiens) (UniProt P11511); test: qHTS assay to identify aromatase inhibitors (AID 743083); note: nearly all actives have a fitted effect of over 55% in size; note: potency is the fitted concentration of half-maximal effect
Chain of Aromatase (Homo sapiens) (P11511 whole entry, looked up): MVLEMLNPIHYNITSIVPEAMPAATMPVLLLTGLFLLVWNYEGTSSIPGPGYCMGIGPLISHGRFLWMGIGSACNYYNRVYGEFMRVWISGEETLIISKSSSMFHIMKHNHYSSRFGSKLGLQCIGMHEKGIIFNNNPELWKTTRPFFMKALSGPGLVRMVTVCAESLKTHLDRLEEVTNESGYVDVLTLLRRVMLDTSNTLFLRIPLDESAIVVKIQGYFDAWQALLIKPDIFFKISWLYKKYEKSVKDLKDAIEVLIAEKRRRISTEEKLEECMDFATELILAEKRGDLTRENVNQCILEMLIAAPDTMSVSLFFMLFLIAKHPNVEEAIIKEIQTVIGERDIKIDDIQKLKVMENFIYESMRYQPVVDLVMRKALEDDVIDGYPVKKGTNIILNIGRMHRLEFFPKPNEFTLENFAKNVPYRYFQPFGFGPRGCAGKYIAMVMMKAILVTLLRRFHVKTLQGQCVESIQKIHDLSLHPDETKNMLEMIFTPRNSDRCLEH

[5] = qHTS assay to identify aromatase inhibitors - cell viability counter screen (AID 743084);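 note: cells stimulated with testosterone during compound exposure; nearly all actives have a fitted effect of over 55% in size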; note: potency is the fitted concentration of half-maximal effect
[6] = target: Aryl hydrocarbon receptor (Homo sapiens) (UniProt P35869); test: qHTS assay to identify small molecule that activate the aryl hydrocarbon receptor (AhR) signaling pathway (AID 743085); note: nearly all actives have a fitted effect of over 15% in size; note: potency is the fitted concentration of half-maximal effect;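 for activation: HG2L7.5c1 human HepG2 liver cells with stably integrated DRE-driven firefly reporter; series mostly up to about 70 µM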
Chain of Aryl hydrocarbon receptor (Homo sapiens) (P35869 whole entry, looked up): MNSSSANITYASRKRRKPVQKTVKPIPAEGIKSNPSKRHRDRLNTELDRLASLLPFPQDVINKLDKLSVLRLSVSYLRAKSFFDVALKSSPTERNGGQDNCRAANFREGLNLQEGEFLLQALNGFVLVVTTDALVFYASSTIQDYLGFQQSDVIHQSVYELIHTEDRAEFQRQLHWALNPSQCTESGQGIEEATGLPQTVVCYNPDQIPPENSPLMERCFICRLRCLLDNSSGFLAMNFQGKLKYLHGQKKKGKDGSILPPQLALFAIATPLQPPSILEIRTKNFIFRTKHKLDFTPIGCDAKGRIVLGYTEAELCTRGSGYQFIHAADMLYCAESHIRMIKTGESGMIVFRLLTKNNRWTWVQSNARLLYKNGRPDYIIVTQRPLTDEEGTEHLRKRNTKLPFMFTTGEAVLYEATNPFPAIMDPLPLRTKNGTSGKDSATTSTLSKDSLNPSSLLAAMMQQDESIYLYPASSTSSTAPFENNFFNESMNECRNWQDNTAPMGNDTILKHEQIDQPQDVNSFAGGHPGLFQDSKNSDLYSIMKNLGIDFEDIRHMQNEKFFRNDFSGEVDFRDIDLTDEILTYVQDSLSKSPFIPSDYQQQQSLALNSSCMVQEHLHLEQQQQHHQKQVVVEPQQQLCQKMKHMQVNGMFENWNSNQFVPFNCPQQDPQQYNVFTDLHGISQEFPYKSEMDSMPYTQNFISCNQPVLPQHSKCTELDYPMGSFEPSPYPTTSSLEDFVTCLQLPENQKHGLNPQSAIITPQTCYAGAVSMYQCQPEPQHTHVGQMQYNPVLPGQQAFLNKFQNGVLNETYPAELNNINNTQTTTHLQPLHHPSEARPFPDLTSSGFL
Procedure, shortened: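 HepG2 cells (HG2L7.5c1) stably carrying a firefly luciferase reporter driven by 20 dioxin responsive elements were exposed to compound for 24 h at 37C after a 5 h settling period; luminescence rise (ONE-Glo) indicated activation.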

[7] = qHTS assay to identify small molecule antagonists of the peroxisome proliferator-activated receptor gamma (PPARg) signaling pathway - cell viability counter screen (AID 743194); conditions: Potency: co-treated with 50 nM rosiglitazone unless noted; note: nearly all actives have a fitted effect of over 55% in size; note: potency is the fitted concentration of half-maximal effect
Procedure, shortened: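 PPARg-UAS-bla HEK293H cells were plated, rested 5 h at 37 C, then treated with compounds plus rosiglitazone (50 nM final) for 17 h at 37 C; viability was then read by CellTiter-Glo luminescence after 30 min at room temperature.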

[8] = qHTS assay for small molecule activators of the heat shock response signaling pathway - cell viability counter screen (AID 743209); note: nearly all actives have a fitted effect of over 50% in size; note: potency is the fitted concentration of half-maximal effect
Procedure, shortened: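 Counter screen for cytotoxicity in HeLa HSE-bla reporter cells. Treatment was 5 h at 37 C; viability was detected by luminescent ATP assay (CellTiter-Glo) in the same wells as the beta-lactamase read.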

[9] = qHTS assay to identify small molecule that activate the aryl hydrocarbon receptor (AhR) signaling pathway - cell viability counter screen (AID 743086); note: nearly all actives have a fitted effect of over 45% in size; note: potency is the fitted concentration of half-maximal effect
Procedure, shortened: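 HepG2-AhR-luc (HG2L7.5c1) cells, 4000/well, were preincubated 5 h at 37C, exposed to compound in qHTS format for 24 hr at 37C, then given CellTiter-Fluor for 30 min; viability was read as fluorescence in the reporter wells.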

[10] = target: Peroxisome proliferator-activated receptor gamma (Homo sapiens) (UniProt P37231); test: qHTS assay to identify small molecule agonists of the peroxisome proliferator-activated receptor gamma (PPARg) signaling pathway (AID 743094; active = well fitted activation curve with a large enough effect in the signal ratio in the repeat runs, not every such curve was filed as active; inconclusive = weak or mixed curves, or effect the other way; inactive = no such curve, though single readings can be large or run the other way; the % refers to the signal ratio)
Chain of Peroxisome proliferator-activated receptor gamma (Homo sapiens) (P37231 whole entry, looked up): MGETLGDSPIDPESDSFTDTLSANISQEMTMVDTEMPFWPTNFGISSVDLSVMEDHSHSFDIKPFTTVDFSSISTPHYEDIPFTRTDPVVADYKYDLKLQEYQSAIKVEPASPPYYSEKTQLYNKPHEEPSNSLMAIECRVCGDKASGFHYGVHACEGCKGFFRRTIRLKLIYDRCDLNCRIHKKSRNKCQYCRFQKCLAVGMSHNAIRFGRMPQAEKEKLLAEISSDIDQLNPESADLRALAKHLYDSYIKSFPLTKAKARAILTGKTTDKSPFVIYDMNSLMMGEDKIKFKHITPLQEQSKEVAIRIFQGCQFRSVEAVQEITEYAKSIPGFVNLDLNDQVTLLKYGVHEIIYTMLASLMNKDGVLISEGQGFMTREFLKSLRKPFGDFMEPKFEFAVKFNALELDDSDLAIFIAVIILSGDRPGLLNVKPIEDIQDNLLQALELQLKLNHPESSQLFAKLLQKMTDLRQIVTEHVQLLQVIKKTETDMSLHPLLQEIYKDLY
Procedure, shortened: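 Following 5 h plating at 37C, PPARg-bla HEK293H cells receive compound or DMSO for 17 h; fluorescence intensity is recorded after LiveBLAzer B/G loading for 1 h at room temperature.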

[11] = target: Peroxisome proliferator-activated receptor gamma (Homo sapiens) (UniProt P37231); test: qHTS assay to identify small molecule antagonists of the peroxisome proliferator-activated receptor gamma (PPARg) signaling pathway (AID 743191; calls by dose curve; note: nearly all actives have a fitted effect of over 30% in size; note: potency is the fitted concentration of half-maximal effect)
Procedure, shortened: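 GeneBLAzer PPARg UAS-bla HEK293H cells carrying a UAS-driven beta-lactamase reporter were plated at 3000 cells/well, preincubated 5 h at 37C, then given compound for 17 h at 37C; LiveBLAzer B/G FRET substrate was read after 1 h at room temperature.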

[12] = qHTS assay for small molecule activators of the heat shock response signaling pathway (AID 743210; active = well fitted activation curve with a large enough effect in the signal ratio in the repeat runs, with a control signal flat, not every such curve was filed as active; inconclusive = weak or mixed curves; the % refers to the signal ratio; note: potency is the fitted concentration of half-maximal effect;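 for activation: HeLa cells with beta-lactamase reporter driven by heat shock elements; series mostly up to about 63 µM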)
Procedure, shortened: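 Reporter gene assay: HeLa cells stably bearing an HSE-bla construct, compound treatment 5 h at 37 C, LiveBLAzer substrate 2.5 h at RT, fluorescence intensity.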

[13] = qHTS assay to identify small molecule agonists of the peroxisome proliferator-activated receptor delta (PPARd) signaling pathway - cell viability counter screen (AID 743211); note: nearly all actives have a fitted effect of over 55% in size; note: potency is the fitted concentration of half-maximal effect
Procedure, shortened: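 PPARd-bla HEK293H cells (UAS-beta-lactamase reporter) were treated with compounds for 17 h at 37 C. Viability was then read in the same wells by CellTiter-Glo luminescence after 30 min at room temperature.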

[14] = qHTS assay for small molecule agonists of the antioxidant response element (ARE) signaling pathway - cell viability counter screen (AID 743203; calls by dose curve; note: nearly all actives have a fitted effect of over 55% in size; note: potency is the fitted concentration of half-maximal effect)
Procedure, shortened: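 Compounds in DMSO were pinned onto ARE-bla HepG2 cells plated 5 hrs earlier at 2,000 cells/well. Sixteen hours later at 37C/5% CO2, CellTiter-Glo was added and luminescence measured after 30 min at room temperature.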

[15] = target: Estrogen receptor (Homo sapiens) (UniProt P03372); test: qHTS assay to identify small molecule agonists of the estrogen receptor alpha (ER-alpha) signaling pathway (AID 743075; calls by dose curve;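 note: HEK293 GripTite cells with ER-alpha and UAS-driven beta-lactamase reporter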; note: potency is the fitted concentration of half-maximal effect)
Chain of Estrogen receptor (Homo sapiens) (P03372 whole entry, looked up): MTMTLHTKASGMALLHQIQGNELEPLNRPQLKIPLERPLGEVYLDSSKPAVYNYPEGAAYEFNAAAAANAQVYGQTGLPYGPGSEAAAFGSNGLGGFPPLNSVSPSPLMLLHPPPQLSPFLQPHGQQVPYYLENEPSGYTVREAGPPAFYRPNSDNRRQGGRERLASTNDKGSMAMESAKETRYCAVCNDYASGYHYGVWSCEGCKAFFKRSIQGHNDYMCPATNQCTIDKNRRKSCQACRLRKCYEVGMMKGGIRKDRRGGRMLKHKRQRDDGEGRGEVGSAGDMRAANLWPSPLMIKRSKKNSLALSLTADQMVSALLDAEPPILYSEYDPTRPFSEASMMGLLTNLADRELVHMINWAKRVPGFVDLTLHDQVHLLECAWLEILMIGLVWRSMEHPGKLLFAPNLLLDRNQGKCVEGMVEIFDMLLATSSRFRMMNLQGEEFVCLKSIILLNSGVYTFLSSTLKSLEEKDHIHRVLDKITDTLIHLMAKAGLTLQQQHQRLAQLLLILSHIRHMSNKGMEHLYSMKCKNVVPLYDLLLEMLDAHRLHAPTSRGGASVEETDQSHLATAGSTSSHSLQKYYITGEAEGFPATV

[16] = target: Estrogen receptor (Homo sapiens) (UniProt P03372); test: qHTS assay to identify small molecule agonists of the estrogen receptor alpha (ER-alpha) signaling pathway using the BG1 cell line (AID 743079); note: nearly all actives have a fitted effect of over 20% in size
[17] = qHTS assay to identify small molecule antagonists of the estrogen receptor alpha (ER-alpha) signaling pathway using the BG1 cell line (AID 743080; calls by dose curve;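 note: BG1 cells stimulated with 17beta-estradiol alongside compound; nearly all actives have a fitted effect of over 25% in size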; note: potency is the fitted concentration of half-maximal effect)
Procedure, shortened: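 Quantitative HTS on the Tox21 10K library: BG1 cells with endogenous ER-alpha and ERE-luciferase reporter, 17beta-estradiol stimulation, 21.5 h compound exposure, luminescence endpoint with parallel fluorescence cytotoxicity counter-read.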

[18] = qHTS assay for small molecule agonists of the antioxidant response element (ARE) signaling pathway (AID 743202; active = well fitted activation curve with a large enough effect in the signal ratio in the repeat runs, not every such curve was filed as active; inconclusive = weak or mixed curves, or effect the other way; inactive = no such curve, though single readings can be large or run the other way; the % refers to the signal ratio)
Procedure, shortened: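 Compounds delivered in DMSO to ARE-bla HepG2 cells (2,000 cells/well, pre-incubated 5 h) and left 16 h at 37 C. LiveBLAzer B/G FRET substrate then added for 2 h at RT before fluorescence reading.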

[19] = target: Estrogen receptor (Homo sapiens) (UniProt P03372); test: qHTS assay to identify small molecule antagonists of the estrogen receptor alpha (ER-alpha) signaling pathway (AID 743069; active = well fitted curve in the direction sought with a large enough effect in the signal ratio in the repeat runs, not every such curve was filed as active; inconclusive = weak or mixed curves, or effect the other way; inactive = no such curve, though single readings can be large or run the other way; the % refers to the signal ratio)
Procedure, shortened: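 Estradiol-stimulated ER-alpha-UAS-bla HEK293 cells, 18 hr compound exposure at 37C. LiveBLAzer B/G substrate, 2 hr RT, fluorescence read.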

| SMILES | Potency [1] | outcome [2] | Potency [3] | Potency [4] | Potency (Aromatase (Homo sapiens)) | Potency [5] | Potency [6] | Potency [7] | Potency [8] | Potency [9] | Potency [10] | Potency [11] | Potency [12] | Potency [13] | Potency [14] | Potency [15] | Potency [16] | Potency [17] | Potency [18] | Potency [19] |
| --- | --- | --- | --- | --- | --- | --- | --- | --- | --- | --- | --- | --- | --- | --- | --- | --- | --- | --- | --- | --- |
| CCC(C)c1cc([N+](=O)[O-])cc([N+](=O)[O-])c1OC(=O)C=C(C)C (stereo not drawn) | 21.7 µM (active) | inactive | inactive | inactive | 48.6 µM (active) | 24.3 µM (active) | inactive | 54.9 µM (active) | inactive | – | – | – | – | – | – | – | – | – | – | – |
| Clc1ccc(C(c2ccc(Cl)cc2)C(Cl)(Cl)Cl)cc1 | 18.8 µM (active) and 30.9 µM (active) and 24.3 µM (active) | inactive | inactive | inactive | inactive | inactive | inactive | – | 55.3 µM (active) and 54.9 µM (active) and inactive | inactive | inactive | inactive | inactive | 49.3 µM (active) and 38.9 µM (active) | – | – | – | – | – | – |
| O=C(CBr)c1ccc(O)cc1 | inactive | inactive | inactive | inactive | inactive | inactive | inactive | inactive | – | inactive | – | – | – | inactive | inactive | – | – | – | – | – |
| CC[C@H]1C[C@@H]2C[C@H]3c4[nH]c5ccc(OC)cc5c4CCN(C2)[C@@H]13 | 30.1 µM (active) | inactive | inactive | inactive | inactive | inactive | 8.49 µM (active) | inactive | inactive | inactive | – | – | 45.9 µM (active) | 60.1 µM (active) | – | inactive | inactive | inactive | inactive | – |
| CC(C)CC(C)(c1ccc(O)cc1)c1ccc(O)cc1 | 27.4 µM (active) and 38.6 µM (active) | inactive | 55.1 µM (active) | inactive | 48.7 µM (active) | 61.3 µM (active) | inactive | 61.7 µM (active) | 55.1 µM (active) | – | – | – | – | 55.1 µM (active) and 34.7 µM (active) | 54.5 µM (active) | – | – | – | – | – |
| CCOC(=O)OC1=C(c2cc(C)ccc2C)C(=O)NC12CCC(OC)CC2 (stereo not drawn) | 54.4 µM (active) | inactive | – | inactive | inactive | inactive | inactive | – | – | inactive | inactive | – | inactive | inactive | inactive | inactive | – | inactive | inactive | inactive |
| Nc1ccc(Sc2ccc(N)cc2)cc1 | inactive | inactive | – | – | – | – | 13.7 µM (active) | inactive | – | inactive | – | – | inactive | inactive | – | 0.219 µM [inconclusive] (active) | – | inactive | – | inactive |
| FC(Cl)(Cl)Cl | inactive | inactive | inactive | inactive | inactive | inactive | inactive | inactive | inactive | inactive | – | inactive | inactive | inactive | inactive | – | – | – | inactive | – |
| CC(C)(C)OO | inactive | inactive | inactive | inactive | inactive | inactive | inactive | inactive | inactive | inactive | inactive | inactive | – | inactive | inactive | – | – | – | – | – |
| Clc1ccc(-c2ccc(Cl)c(Cl)c2Cl)c(Cl)c1Cl | inactive | inactive | inactive | inactive | inactive | inactive | inactive | – | inactive | inactive | inactive | inactive | – | 20.8 µM (active) | – | inactive | inactive | inactive | – | – |
| CC(C)CC(C)Nc1ccc(Nc2ccccc2)cc1 (stereo not drawn) | 30.1 µM (active) | inactive | 48.2 µM (active) | 53.5 µM (active) | 53.5 µM (active) | 47.7 µM (active) | – | 42.9 µM (active) | – | 67.4 µM (active) | – | – | – | 38.3 µM (active) | – | inactive | – | – | – | – |
| C=CC(=O)OCC(COC(=O)C=C)(COC(=O)C=C)COC(=O)C=C | 1.93 µM (active) | inactive | 43.6 µM (active) | 24.3 µM (active) | 3.06 µM (active) | 2.73 µM (active) | inactive | 6.92 µM (active) | 2.45 µM (active) | 19.3 µM (active) | – | – | – | 6.92 µM (active) | 43.3 µM (active) | 27.5 µM [inconclusive] (active) | – | – | – | – |
| C[C@H]1O[C@@H](O[C@H]2[C@@H](O)C[C@H](O[C@H]3[C@@H](O)C[C@H](O[C@H]4CC[C@@]5(C)[C@H](CC[C@@H]6[C@@H]5CC[C@]5(C)[C@@H](C7=CC(=O)OC7)CC[C@]65O)C4)O[C@@H]3C)O[C@@H]2C)C[C@H](O)[C@@H]1O | inactive | inactive | 33.8 nM (active) and 19.6 nM (active) | inactive | inactive | inactive | – | 7.8 nM (active) and 33.5 nM (active) | 87.7 nM (active) and 376 nM (active) | inactive | – | – | – | 0.119 µM (active) | 10.9 nM (active) and 6 nM (active) | inactive | – | 0.548 µM (active) | – | – |
| S=C=Nc1cccc2ccccc12 | inactive | inactive | inactive | inactive | 27 µM (active) | 30.3 µM (active) | 13.5 µM (active) | inactive | – | – | – | inactive | – | 24.3 µM (active) | 15.2 µM (active) | inactive | – | – | – | – |
| c1ccc2cc3c(cc2c1)-c1cccc2cccc-3c12 | inactive | inactive | inactive | – | inactive | – | 0.12 µM (active) | inactive | inactive | inactive | – | – | 5.21 µM (active) | inactive | inactive | – | inactive | 0.269 µM (active) | – | – |
| CCCN(CCC)c1c([N+](=O)[O-])cc(S(N)(=O)=O)cc1[N+](=O)[O-] | 30.6 µM (active) | inactive | 26.2 µM (active) | – | 33.1 µM (active) | 32.7 µM (active) | – | 58.6 µM (active) | – | 44.4 µM (active) | – | 37 µM (active) | – | 20.8 µM (active) | – | inactive | – | – | – | – |
| C[C@@H]1CC[C@@]2(OC1)O[C@H]1[C@@H](O)[C@H]3[C@@H]4CC[C@H]5C[C@@H](O[C@@H]6O[C@H](CO)[C@H](O[C@@H]7O[C@H](CO)[C@@H](O)[C@H](O[C@@H]8OC[C@@H](O)[C@H](O)[C@H]8O)[C@H]7O[C@@H]7O[C@H](CO)[C@@H](O)[C@H](O[C@@H]8O[C@H](CO)[C@@H](O)[C@H](O)[C@H]8O)[C@H]7O)[C@H](O)[C@H]6O)[C@H](O)C[C@]5(C)[C@H]4CC[C@]3(C)[C@H]1[C@@H]2C | 2.58 µM (active) | inactive | 10.4 µM (active) | 64.9 µM (active) | 9.16 µM (active) | 2.9 µM (active) | inactive | 23.2 µM (active) | 29.2 µM (active) | 20.5 µM (active) | – | – | – | 5.83 µM (active) | 20.5 µM (active) | 41.3 µM [inconclusive] (active) | – | – | – | – |
